Assay results published in publication PMC7862700, “An all-to-all approach to the identification of sequence-specific readers for epigenetic DNA modifications on cytosine”.

Experiments:
Experiment in all cases: DAPPL (digital affinity profiling via proximity ligation, sequencing); 10 mM Tris-HCl pH 7.5, 50 mM NaCl, 1 mM DTT, 4% glycerol, room temperature, 30 min; GST-TFs on glutathione beads, 16-mer random dsDNA library, 0.1% formaldehyde crosslink after washing; high values mean tight binding
FEV = molecular target: T1, FEV (Homo sapiens, UniProt Q99581 1-238); conditions: protein: recombinant; tags: N-terminal GST; dsDNA, one strand shown
T1 sequence: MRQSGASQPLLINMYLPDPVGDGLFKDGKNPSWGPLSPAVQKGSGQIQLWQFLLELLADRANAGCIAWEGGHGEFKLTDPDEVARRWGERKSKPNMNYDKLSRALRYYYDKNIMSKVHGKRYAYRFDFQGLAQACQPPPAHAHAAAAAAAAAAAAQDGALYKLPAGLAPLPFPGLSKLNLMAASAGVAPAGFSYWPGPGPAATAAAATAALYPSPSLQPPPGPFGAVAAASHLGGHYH
How it was run: (§1)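 GST fusions of human transcription factors were expressed in yeast and captured with glutathione beads. Once given DNA barcodes and pooled alongside a tag-only sample, they were incubated for 30 min at room temperature with 200 nmole of a random double-stranded 16-mer DNA library in Tris/NaCl/DTT/glycerol buffer, then washed, crosslinked (0.1% formaldehyde), proximity-ligated, PCR-amplified and sequenced on an Illumina NextSeq500. The binding signal of each hexamer is its read frequency for a factor divided by its frequency for the tag-only sample.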

ETV5 = ETV5 (Homo sapiens, UniProt P41161 1-510); conditions: protein: recombinant; tags: N-terminal GST; dsDNA, one strand shown
ETV5, sequence (P41161 whole entry): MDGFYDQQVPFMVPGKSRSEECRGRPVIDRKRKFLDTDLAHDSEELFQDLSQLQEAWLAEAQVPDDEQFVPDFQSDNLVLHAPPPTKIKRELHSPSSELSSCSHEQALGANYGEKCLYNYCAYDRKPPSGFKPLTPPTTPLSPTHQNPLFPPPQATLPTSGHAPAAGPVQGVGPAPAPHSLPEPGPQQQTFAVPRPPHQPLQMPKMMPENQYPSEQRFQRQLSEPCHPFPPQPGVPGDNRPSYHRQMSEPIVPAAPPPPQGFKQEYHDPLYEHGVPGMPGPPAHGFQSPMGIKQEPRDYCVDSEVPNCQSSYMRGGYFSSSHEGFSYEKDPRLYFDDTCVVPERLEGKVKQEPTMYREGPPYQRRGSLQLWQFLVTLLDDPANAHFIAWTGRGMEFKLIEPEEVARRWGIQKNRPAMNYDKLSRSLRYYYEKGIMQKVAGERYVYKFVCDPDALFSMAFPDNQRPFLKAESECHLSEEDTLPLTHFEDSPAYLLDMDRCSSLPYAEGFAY
How it was run: as §1

HSF1 = HSF1 (Homo sapiens, UniProt Q00613 1-529); conditions: protein: recombinant; tags: N-terminal GST; chain copies: 3; dsDNA, one strand shown
HSF1, sequence (Q00613 whole entry): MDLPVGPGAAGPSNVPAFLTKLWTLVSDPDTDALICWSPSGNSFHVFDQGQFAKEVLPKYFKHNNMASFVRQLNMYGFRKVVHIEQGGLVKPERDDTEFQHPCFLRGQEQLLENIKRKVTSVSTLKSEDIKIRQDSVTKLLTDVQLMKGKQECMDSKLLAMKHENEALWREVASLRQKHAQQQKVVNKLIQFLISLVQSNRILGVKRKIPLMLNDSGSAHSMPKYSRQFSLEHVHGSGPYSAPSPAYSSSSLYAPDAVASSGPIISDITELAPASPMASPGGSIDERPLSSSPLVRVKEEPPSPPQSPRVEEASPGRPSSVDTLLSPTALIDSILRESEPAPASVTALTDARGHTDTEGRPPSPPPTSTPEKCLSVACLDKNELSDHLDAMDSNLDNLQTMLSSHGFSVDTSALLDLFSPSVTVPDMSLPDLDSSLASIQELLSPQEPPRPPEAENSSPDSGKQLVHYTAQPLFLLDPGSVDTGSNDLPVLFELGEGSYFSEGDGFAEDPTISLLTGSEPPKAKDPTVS
How it was run: as §1

SPIC = molecular target: T2, SPIC (Homo sapiens, UniProt Q8N5J4 1-248); conditions: protein: recombinant; tags: N-terminal GST; dsDNA, one strand shown
T2 sequence: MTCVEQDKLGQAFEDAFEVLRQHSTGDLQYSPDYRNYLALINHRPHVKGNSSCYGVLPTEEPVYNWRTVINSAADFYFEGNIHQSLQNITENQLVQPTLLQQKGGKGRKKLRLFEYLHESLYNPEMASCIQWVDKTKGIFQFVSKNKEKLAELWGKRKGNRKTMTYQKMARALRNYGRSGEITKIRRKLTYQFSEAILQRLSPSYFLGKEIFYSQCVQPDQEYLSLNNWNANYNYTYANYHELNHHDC
How it was run: as §1

ELF4 = ELF4 (Homo sapiens, UniProt Q99607 1-663); conditions: protein: recombinant; tags: N-terminal GST; dsDNA, one strand shown
ELF4, sequence (Q99607 whole entry): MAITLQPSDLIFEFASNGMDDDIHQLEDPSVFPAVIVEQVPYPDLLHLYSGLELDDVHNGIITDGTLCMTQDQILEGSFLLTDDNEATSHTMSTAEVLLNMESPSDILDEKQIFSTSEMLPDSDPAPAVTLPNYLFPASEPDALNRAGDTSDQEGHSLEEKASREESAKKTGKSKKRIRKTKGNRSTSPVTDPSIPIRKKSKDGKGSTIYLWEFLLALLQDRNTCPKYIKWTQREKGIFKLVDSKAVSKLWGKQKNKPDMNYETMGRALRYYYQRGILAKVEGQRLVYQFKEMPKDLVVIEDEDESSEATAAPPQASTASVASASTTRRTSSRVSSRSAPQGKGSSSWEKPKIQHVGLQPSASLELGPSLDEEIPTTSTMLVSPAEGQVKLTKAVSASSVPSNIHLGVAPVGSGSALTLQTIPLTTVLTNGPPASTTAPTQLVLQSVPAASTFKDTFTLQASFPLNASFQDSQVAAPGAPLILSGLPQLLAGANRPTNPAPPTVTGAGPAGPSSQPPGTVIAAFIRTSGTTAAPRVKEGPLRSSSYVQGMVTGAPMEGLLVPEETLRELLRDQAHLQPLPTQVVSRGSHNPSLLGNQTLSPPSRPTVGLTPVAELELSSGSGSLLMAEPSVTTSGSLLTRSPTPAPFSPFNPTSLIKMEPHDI
How it was run: as §1

ELK4 = molecular target: T3, ELK4 (Homo sapiens, UniProt P28324-2 1-405); conditions: protein: recombinant; tags: N-terminal GST; dsDNA, one strand shown
T3 sequence: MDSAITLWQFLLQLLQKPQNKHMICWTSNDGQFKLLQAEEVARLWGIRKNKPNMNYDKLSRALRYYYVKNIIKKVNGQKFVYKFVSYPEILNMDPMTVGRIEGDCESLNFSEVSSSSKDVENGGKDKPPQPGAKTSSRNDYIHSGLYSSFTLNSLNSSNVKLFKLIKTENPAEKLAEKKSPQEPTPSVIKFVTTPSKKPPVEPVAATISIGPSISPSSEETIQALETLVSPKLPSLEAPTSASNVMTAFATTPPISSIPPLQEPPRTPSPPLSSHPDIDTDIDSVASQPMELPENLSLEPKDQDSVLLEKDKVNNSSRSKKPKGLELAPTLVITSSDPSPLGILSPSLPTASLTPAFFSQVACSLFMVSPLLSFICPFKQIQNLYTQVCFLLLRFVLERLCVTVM
How it was run: as §1

ETV2 = molecular target: T4, ETV2 (Homo sapiens, UniProt O00321 1-342); conditions: protein: recombinant; tags: N-terminal GST; dsDNA, one strand shown
T4 sequence: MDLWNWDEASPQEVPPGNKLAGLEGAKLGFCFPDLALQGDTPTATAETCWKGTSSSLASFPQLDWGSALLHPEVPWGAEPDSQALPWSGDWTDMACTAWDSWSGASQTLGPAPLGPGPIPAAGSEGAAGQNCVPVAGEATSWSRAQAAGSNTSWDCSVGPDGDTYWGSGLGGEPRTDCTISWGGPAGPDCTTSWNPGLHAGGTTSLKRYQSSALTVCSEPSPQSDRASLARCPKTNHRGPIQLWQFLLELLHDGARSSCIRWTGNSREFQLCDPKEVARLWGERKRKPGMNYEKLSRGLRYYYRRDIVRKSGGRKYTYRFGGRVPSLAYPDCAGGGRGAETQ
How it was run: as §1

ELF3 = molecular target: T5, ELF3 (Homo sapiens, UniProt P78545 1-371); conditions: protein: recombinant; tags: N-terminal GST; dsDNA, one strand shown
T5 sequence: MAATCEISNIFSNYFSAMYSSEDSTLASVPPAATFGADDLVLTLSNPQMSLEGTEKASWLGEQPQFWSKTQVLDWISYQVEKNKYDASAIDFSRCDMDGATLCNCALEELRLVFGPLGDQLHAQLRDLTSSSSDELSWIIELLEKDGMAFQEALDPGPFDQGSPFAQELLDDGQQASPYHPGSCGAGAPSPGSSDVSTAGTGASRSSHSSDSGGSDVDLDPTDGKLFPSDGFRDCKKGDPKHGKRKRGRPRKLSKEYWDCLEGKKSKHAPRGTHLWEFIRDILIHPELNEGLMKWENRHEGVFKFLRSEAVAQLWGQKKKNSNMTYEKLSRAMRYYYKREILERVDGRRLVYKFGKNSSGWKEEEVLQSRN
How it was run: as §1

CRX = CRX (Homo sapiens, UniProt O43186 1-299); conditions: protein: recombinant; tags: N-terminal GST; dsDNA, one strand shown
CRX, sequence (O43186 whole entry): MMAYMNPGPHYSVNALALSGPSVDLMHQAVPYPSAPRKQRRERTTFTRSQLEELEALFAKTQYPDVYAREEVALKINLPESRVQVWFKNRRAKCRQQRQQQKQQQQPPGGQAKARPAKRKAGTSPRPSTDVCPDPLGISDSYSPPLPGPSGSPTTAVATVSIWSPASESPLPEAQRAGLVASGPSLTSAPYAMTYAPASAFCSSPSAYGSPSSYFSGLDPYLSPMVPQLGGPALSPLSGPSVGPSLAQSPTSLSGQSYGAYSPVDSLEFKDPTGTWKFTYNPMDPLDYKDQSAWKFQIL
How it was run: as §1

ETV1 = ETV1 (Homo sapiens, UniProt P50549 1-477); conditions: protein: recombinant; tags: N-terminal GST; dsDNA, one strand shown
ETV1, sequence (P50549 whole entry): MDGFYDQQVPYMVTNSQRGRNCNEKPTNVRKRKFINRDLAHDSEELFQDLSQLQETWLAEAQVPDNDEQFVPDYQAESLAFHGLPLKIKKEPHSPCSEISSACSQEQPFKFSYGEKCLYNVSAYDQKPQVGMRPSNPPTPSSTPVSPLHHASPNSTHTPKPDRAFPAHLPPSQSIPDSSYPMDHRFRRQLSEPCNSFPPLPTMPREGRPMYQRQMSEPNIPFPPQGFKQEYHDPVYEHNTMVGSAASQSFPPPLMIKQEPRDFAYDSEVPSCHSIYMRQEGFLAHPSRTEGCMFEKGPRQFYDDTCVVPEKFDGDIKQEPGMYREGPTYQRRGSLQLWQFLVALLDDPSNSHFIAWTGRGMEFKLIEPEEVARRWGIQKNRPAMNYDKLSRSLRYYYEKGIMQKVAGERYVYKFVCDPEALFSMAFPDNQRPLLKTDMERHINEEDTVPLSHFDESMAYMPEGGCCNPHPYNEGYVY
How it was run: as §1

ERF = molecular target: T6, ERF (Homo sapiens, UniProt P50548 1-548); conditions: protein: recombinant; tags: N-terminal GST; dsDNA, one strand shown
T6 sequence: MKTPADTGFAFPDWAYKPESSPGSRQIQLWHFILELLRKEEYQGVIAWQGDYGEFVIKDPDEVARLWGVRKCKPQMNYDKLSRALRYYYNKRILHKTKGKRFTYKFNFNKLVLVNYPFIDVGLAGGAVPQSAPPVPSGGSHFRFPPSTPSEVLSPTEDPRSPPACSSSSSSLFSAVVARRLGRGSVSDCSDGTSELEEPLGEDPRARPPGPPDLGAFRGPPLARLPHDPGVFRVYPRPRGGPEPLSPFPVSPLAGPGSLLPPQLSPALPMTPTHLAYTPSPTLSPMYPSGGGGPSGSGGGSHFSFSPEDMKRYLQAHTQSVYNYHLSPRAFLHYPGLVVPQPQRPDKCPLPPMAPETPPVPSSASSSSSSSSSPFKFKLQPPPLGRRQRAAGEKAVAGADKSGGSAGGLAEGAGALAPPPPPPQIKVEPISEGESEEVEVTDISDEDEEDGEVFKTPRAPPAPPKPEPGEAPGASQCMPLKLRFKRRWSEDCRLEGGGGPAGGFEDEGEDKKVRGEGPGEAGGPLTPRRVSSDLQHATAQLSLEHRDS
How it was run: as §1

ETV3L = molecular target: T7, ETV3L (Homo sapiens, UniProt Q6ZN32 1-361); conditions: protein: recombinant; tags: N-terminal GST; dsDNA, one strand shown
T7 sequence: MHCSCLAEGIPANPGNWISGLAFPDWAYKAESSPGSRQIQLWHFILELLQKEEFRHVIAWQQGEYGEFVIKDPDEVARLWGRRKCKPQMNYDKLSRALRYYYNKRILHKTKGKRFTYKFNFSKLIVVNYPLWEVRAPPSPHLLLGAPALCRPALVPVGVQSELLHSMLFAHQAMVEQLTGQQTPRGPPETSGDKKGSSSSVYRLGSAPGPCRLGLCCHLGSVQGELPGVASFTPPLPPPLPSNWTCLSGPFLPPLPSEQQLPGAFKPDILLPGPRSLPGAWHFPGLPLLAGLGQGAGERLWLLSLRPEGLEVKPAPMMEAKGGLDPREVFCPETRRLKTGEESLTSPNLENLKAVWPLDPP
How it was run: as §1

ETS2 = molecular target: T8, ETS2 (Homo sapiens, UniProt P15036 1-469); conditions: protein: recombinant; tags: N-terminal GST; dsDNA, one strand shown
T8 sequence: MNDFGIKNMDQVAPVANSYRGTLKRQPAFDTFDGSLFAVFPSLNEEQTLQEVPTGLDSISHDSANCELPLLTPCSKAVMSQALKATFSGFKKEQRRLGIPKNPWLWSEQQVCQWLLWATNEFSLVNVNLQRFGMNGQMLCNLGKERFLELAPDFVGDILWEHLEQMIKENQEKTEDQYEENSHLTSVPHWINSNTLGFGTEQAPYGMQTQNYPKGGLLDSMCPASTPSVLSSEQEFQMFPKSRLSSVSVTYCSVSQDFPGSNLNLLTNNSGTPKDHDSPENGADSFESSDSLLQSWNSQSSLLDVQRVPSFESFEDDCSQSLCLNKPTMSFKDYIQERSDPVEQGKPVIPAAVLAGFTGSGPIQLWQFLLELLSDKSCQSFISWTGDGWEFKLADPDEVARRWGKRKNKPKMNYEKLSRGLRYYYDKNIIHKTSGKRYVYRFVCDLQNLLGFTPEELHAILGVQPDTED
How it was run: as §1

SPDEF = molecular target: T9, SPDEF (Homo sapiens, UniProt O95238 1-335); conditions: protein: recombinant; tags: N-terminal GST; dsDNA, one strand shown
T9 sequence: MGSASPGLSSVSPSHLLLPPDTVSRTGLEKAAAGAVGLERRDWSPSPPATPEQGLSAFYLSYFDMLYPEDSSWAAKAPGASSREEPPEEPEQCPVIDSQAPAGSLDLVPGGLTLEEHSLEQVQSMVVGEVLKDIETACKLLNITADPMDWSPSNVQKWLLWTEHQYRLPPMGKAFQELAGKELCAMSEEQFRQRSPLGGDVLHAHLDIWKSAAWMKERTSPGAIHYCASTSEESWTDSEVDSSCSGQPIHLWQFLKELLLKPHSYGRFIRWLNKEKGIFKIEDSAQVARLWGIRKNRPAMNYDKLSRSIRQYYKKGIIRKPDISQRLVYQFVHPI
How it was run: as §1

ETV7 = molecular target: T10, ETV7 (Homo sapiens, UniProt Q9Y603 1-341); conditions: protein: recombinant; tags: N-terminal GST; dsDNA, one strand shown
T10 sequence: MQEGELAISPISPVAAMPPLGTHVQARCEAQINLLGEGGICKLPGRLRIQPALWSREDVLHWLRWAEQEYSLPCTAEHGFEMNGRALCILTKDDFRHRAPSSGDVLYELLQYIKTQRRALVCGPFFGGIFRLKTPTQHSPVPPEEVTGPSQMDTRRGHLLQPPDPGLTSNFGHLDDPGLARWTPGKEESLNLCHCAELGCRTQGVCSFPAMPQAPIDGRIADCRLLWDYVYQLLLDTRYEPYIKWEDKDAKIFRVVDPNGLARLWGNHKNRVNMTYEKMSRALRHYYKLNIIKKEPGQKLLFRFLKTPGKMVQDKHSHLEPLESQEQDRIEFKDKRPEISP
How it was run: as §1

ELF5 = molecular target: T11, ELF5 (Homo sapiens, UniProt Q9UKW6-2 1-255); conditions: protein: recombinant; tags: N-terminal GST; dsDNA, one strand shown
T11 sequence: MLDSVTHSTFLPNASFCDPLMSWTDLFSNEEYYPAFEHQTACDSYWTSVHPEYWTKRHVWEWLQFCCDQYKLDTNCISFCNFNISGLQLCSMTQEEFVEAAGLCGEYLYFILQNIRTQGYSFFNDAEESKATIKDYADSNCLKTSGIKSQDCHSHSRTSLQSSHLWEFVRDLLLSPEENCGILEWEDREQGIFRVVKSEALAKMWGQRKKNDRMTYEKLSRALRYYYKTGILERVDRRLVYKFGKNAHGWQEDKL
How it was run: as §1

ETV3 = molecular target: T12, ETV3 (Homo sapiens, UniProt P41162-2 1-143); conditions: protein: recombinant; tags: N-terminal GST; dsDNA, one strand shown
T12 sequence: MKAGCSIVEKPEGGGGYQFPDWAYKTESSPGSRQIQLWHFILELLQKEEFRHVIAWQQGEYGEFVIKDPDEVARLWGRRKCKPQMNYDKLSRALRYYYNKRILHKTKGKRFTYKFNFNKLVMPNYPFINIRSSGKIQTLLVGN
How it was run: as §1

ETV6 = ETV6 (Homo sapiens, UniProt P41212 1-452); conditions: protein: recombinant; tags: N-terminal GST; dsDNA, one strand shown
ETV6, sequence (P41212 whole entry): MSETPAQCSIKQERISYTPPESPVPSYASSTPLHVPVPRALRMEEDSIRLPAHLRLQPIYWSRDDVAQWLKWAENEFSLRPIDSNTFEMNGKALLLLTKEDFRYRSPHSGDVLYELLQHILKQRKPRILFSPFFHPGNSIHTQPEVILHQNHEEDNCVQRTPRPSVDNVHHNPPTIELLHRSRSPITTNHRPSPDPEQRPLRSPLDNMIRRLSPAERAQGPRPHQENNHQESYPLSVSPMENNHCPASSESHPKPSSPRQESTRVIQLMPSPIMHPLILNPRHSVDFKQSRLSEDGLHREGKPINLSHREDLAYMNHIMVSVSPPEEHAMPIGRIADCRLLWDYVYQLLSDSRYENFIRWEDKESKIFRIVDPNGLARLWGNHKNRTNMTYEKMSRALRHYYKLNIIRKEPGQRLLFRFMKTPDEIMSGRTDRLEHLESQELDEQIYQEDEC
How it was run: as §1

Sequence: CAACTT
- binding signal (FEV): 1.78 fold enrichment (6-mer frequency, TF over GST control)
- binding signal (ETV5): 1.58 fold enrichment (6-mer frequency, TF over GST control)
- binding signal (HSF1): 1.22 fold enrichment (6-mer frequency, TF over GST control)
- binding signal (SPIC): 1.77 fold enrichment (6-mer frequency, TF over GST control)
- binding signal (ELF4): 1.57 fold enrichment (6-mer frequency, TF over GST control)
- binding signal (ELK4): 1.65 fold enrichment (6-mer frequency, TF over GST control)
- binding signal (ETV2): 1.4 fold enrichment (6-mer frequency, TF over GST control)
- binding signal (ELF3): 1.61 fold enrichment (6-mer frequency, TF over GST control)
- binding signal (CRX): 1.25 fold enrichment (6-mer frequency, TF over GST control)
- binding signal (ETV1): 1.54 fold enrichment (6-mer frequency, TF over GST control)
- binding signal (ERF): 1.44 fold enrichment (6-mer frequency, TF over GST control)
- binding signal (ETV3L): 1.51 fold enrichment (6-mer frequency, TF over GST control)
- binding signal (ETS2): 1.6 fold enrichment (6-mer frequency, TF over GST control)
- binding signal (SPDEF): 1.49 fold enrichment (6-mer frequency, TF over GST control)
- binding signal (ETV7): 1.37 fold enrichment (6-mer frequency, TF over GST control)
- binding signal (ELF5): 1.61 fold enrichment (6-mer frequency, TF over GST control)
- binding signal (ETV3): 1.55 fold enrichment (6-mer frequency, TF over GST control)
- binding signal (ETV6): 1.62 fold enrichment (6-mer frequency, TF over GST control)
